Compounds with a hit are over-represented: about 2.2% of the library has one in this group of screens.
NTR1 agonist – NTR1 (human) agonism; 330,000 compounds, 0.17% hits; NTR1-U2OS beta-arrestin-GFP spot imaging, agonist mode; P30989; activation, % at 20 µM;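 active = activation at or above 40% of the spot to cytoplasm intensity ratio, with at least 20 cells analyzed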;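 also: 0% = DMSO without peptide and 100% = 100 nM NTR1 peptide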
CHO-K1 Ca ag – counter-screen for M1 agonists: effect in parental CHO-K1 cells | Fluo-8 calcium fluorescence; scaled to maximal ATP response, vehicle zero | activation, % at 3 µM | 360,000 compounds, 0.48% hits; in the data active = activation above about 15%;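 also: untransfected CHO-K1 host cells lacking M1 receptor as counterscreen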
ANO1 activ – mouse TMEM16A channel activation, primary screen; Q8BHY3; HEK293 TMEM16A/YFP-H148Q/I152L, iodide quench fluorescence; active compounds read low; B-score at 10 µM; 340,000 compounds, 0.3% hits; AID 623877;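 active = fluorescence-ratio B-score plate-corrected deviation score at least 3 library SD below zero, with starting fluorescence score within 5 deviations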;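 also: channel opened by trigger with iodide after compound preincubation; score built on the fluorescence ratio of max minus min over baseline; more negative score means more quench and so TMEM16A activation or potentiation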
Target sequence (Q8BHY3 whole entry, looked up): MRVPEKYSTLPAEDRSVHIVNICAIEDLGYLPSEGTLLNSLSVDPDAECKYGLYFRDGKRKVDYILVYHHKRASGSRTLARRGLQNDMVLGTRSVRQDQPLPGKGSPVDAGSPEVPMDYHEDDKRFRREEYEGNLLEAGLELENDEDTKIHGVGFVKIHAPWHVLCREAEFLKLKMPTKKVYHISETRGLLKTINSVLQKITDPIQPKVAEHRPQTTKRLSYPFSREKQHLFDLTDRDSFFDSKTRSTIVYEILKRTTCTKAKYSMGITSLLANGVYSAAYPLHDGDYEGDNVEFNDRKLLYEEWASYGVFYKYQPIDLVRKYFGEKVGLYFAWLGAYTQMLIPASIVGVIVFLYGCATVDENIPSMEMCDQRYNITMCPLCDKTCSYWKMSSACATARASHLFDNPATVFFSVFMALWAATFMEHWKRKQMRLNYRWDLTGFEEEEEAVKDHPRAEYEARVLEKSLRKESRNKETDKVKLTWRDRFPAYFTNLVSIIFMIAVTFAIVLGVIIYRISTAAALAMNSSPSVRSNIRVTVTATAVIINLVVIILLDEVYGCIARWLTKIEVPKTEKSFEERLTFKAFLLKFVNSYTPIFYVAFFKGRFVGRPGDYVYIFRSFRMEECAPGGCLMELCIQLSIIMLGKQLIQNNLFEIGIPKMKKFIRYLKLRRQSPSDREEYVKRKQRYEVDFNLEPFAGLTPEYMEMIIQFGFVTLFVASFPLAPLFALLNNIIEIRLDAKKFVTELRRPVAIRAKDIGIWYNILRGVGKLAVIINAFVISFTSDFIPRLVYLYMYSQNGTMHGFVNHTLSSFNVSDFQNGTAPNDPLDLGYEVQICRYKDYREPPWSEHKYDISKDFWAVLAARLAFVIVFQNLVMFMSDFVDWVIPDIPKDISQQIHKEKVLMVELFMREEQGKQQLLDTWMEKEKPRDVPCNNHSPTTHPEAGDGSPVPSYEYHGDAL
CHO-K1 Ca PAM – nonselective activator or artifact in parental CHO-K1 calcium assay; ATP EC20, Fluo-8 calcium fluorescence; 0% at ATP EC20, 100% at ATP max; activation, % at 3 µM; 360,000 compounds, 0.02% hits; AID 602247;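 active = activation above the run cutoff, the mean activation of all test compounds plus 3 SD, cut at about 40% in these data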;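 also: peak over basal fluorescence ratio in a 140 s read after ATP addition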
TMEM16A inh – blocks the mouse calcium-activated chloride channel TMEM16A. Q8BHY3. HEK293 TMEM16A/YFP iodide influx fluorescence, ionomycin. normalized B-score (activity score, 25-100; higher = stronger inhibition) at 10 µM. 310,000 compounds, 1.2% hits. AID 588511;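 active = ratio plate-corrected score three or more library SD toward inhibition, starting fluorescence score within five deviations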;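 also: score derived from kinetic fluorescence span divided by baseline fluorescence per well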
CHO-K1 Ca antag – counter-screen for M1 antagonists: effect in parental CHO-K1 cells; ATP-induced calcium, Fluo-8 fluorescence; inhibition, % at 3 µM; 360,000 compounds, 0.6% hits; AID 602250;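 active = inhibition above a per-plate cutoff, the plate's mean sample inhibition plus 3 SD, cut at about 24% in these data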;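 also: 0% = DMSO plus EC80 ATP and 100% = DMSO alone without ATP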
NTR1 ag confirm – confirmation of agonists of human NTR1. NTR1-U2OS beta-arrestin-GFP translocation imaging. shares compounds with NTR1 agonist. activation, % at 20 µM. 480 compounds, 38% hits;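 active = mean activation at 20 µM of at least 40%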;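 also: 0% = DMSO without peptide and 100% = 100 nM NTR1 peptide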
* hit, by the source's call.

Results for Nc1c(C(=O)NCCN2CCOCC2)c2nc3ccccc3nc2n1Cc1ccccc1 ?
NTR1 agonist: 2; CHO-K1 Ca ag: 16*; ANO1 activ: inactive; CHO-K1 Ca PAM: 23; TMEM16A inh: inactive; CHO-K1 Ca antag: -2

Results for COC1CCC(OC2CC(C3(C)CCC4(CC(O)C(C)C(C(C)/C=C(\C)C(=O)C(C)CC(C)C(=O)O)O4)O3)OC3(OC(C4OC(O)(CO)C(C)CC4C)CC3C)C2C)OC1C (stereo not drawn) ?
CHO-K1 Ca ag: 1; ANO1 activ: -4.8*; CHO-K1 Ca PAM: 5; CHO-K1 Ca antag: -15

What do the screens show for `CC1(C)CSC(Nc2ccc(F)c(Cl)c2)=N1`?
NTR1 agonist: -5; CHO-K1 Ca ag: 2; ANO1 activ: inactive; CHO-K1 Ca PAM: 1; TMEM16A inh: inactive; CHO-K1 Ca antag: 1

How did CCOC(=O)[C@]12Cc3cc(Cl)ccc3[C@H]1N(C1CCCCC1)C(=O)c1ccccc12 do in these assays?
CHO-K1 Ca ag: 4; CHO-K1 Ca PAM: 16; CHO-K1 Ca antag: 8

What do the screens show for `CC1(C)CN=C(Nc2ccc(F)c(Cl)c2)S1`?
NTR1 agonist: 5; CHO-K1 Ca ag: 30*; ANO1 activ: inactive; CHO-K1 Ca PAM: 11; TMEM16A inh: inactive; CHO-K1 Ca antag: -14

Results for Cc1cccc(C)c1-n1nnnc1C(C1CC1)N1CCC2(CC1)C(=O)NCN2c1ccccc1 (stereo not drawn) ?
CHO-K1 Ca ag: 9; CHO-K1 Ca PAM: 8; CHO-K1 Ca antag: 3

Results for Nc1ccc2nonc2c1[N+](=O)[O-] ?
NTR1 agonist: 2; CHO-K1 Ca ag: 17*; ANO1 activ: inactive; CHO-K1 Ca PAM: 19; TMEM16A inh: inactive; CHO-K1 Ca antag: -6

What do the screens show for `N=C(N)c1c(O)n(C2CCCCC2)c(=O)n(C2CCCCC2)c1=O`?
NTR1 agonist: 54*; CHO-K1 Ca ag: 4; ANO1 activ: inactive; CHO-K1 Ca PAM: 24; TMEM16A inh: inactive; CHO-K1 Ca antag: -18; NTR1 ag confirm: 36

Results for CCOC(=O)[C@]12Cc3c(cc(OC)c(OC)c3OC)[C@H]1N(CCC(=O)OC)C(=O)c1ccccc12 ?
CHO-K1 Ca ag: 0; CHO-K1 Ca PAM: -4; CHO-K1 Ca antag: -19

What do the screens show for `O=[N+]([O-])c1ccc(NCc2ccccc2)c2nonc12`?
NTR1 agonist: -2; TMEM16A inh: inactive

What do the screens show for `CCN1C(=O)NC(=O)/C(=C\c2cn(CC(=O)N3CCCC3)c3ccccc23)C1=O`?
NTR1 agonist: 3; CHO-K1 Ca ag: 0; ANO1 activ: inactive; CHO-K1 Ca PAM: -4; TMEM16A inh: inactive; CHO-K1 Ca antag: -13

Results for COc1c(OP2(=S)OCC(C)(C)CO2)cnn(C2CCCCC2)c1=O ?
CHO-K1 Ca ag: 1; CHO-K1 Ca PAM: -6; CHO-K1 Ca antag: 5

How did COc1ccc(CNCCc2c(C)[nH]c3ccc(OC(F)(F)F)cc23)c(OC)c1 do in these assays?
NTR1 agonist: 8; CHO-K1 Ca ag: 37*; ANO1 activ: inactive; CHO-K1 Ca PAM: -7; TMEM16A inh: inactive; CHO-K1 Ca antag: 33*

What do the screens show for `Clc1ccc2c(c1)C(c1ccccc1Cl)=NCc1nnc(N3CCN(CCOc4ccccc4)CC3)n1-2`?
NTR1 agonist: 4; CHO-K1 Ca ag: 11; ANO1 activ: inactive; CHO-K1 Ca PAM: 64*; TMEM16A inh: inactive; CHO-K1 Ca antag: -15

What do the screens show for `COC(=O)C[C@]1(C(=O)OC)CN(C#N)N(c2ccc(Cl)cc2)C12c1ccccc1-c1ccccc12`?
NTR1 agonist: 41*; CHO-K1 Ca ag: 0; ANO1 activ: inactive; CHO-K1 Ca PAM: 17; TMEM16A inh: inactive; CHO-K1 Ca antag: -9; NTR1 ag confirm: 62*

Results for COc1ccccc1C1=NCc2nnc(C)n2-c2ccc(Cl)cc21 ?
NTR1 agonist: 5; CHO-K1 Ca ag: 1; ANO1 activ: inactive; CHO-K1 Ca PAM: -3; TMEM16A inh: inactive; CHO-K1 Ca antag: 31*

How did CCC(=NCc1ccco1)c1c(O)n(-c2ccc(C)cc2)c(=O)[nH]c1=O do in these assays?
NTR1 agonist: 3; CHO-K1 Ca ag: 0; ANO1 activ: inactive; CHO-K1 Ca PAM: -14; TMEM16A inh: inactive; CHO-K1 Ca antag: -1

How did O=C1NC(=O)C(=Cc2ccc(SC3CCCCC3)o2)C(=O)N1 do in these assays?
NTR1 agonist: 50*; CHO-K1 Ca ag: 1; ANO1 activ: inactive; CHO-K1 Ca PAM: 26; TMEM16A inh: inactive; CHO-K1 Ca antag: -11; NTR1 ag confirm: 68*

What do the screens show for `CCOC(=O)[C@]12Cc3cc(OC)ccc3[C@H]1N(CCC(=O)OC)C(=O)c1cc(OC)ccc12`?
CHO-K1 Ca ag: 0; CHO-K1 Ca PAM: -3; CHO-K1 Ca antag: 1

What do the screens show for `CCOC(=O)[C@]12Cc3c(cc(OC)c(OC)c3OC)[C@H]1N(C)C(=O)c1ccccc12`?
CHO-K1 Ca ag: 1; CHO-K1 Ca PAM: -1; CHO-K1 Ca antag: -6

How did O=C1NC(=O)N(c2ccccc2)C(=O)/C1=C\C=C\c1ccccc1 do in these assays?
NTR1 agonist: 74*; CHO-K1 Ca ag: 0; ANO1 activ: inactive; CHO-K1 Ca PAM: 7; TMEM16A inh: inactive; CHO-K1 Ca antag: -3; NTR1 ag confirm: 49*

What do the screens show for `COc1ccc(OC)c(N=Cc2c(O)n(Cc3ccccc3)c(=S)[nH]c2=O)c1`?
NTR1 agonist: 59*; CHO-K1 Ca ag: 0; ANO1 activ: inactive; CHO-K1 Ca PAM: -13; TMEM16A inh: inactive; CHO-K1 Ca antag: -4; NTR1 ag confirm: 65*

Results for O=C1NC(=O)N(c2ccccc2F)C(=O)/C1=C/c1cn(CC(=O)N2CCOCC2)c2ccccc12 ?
NTR1 agonist: 42*; TMEM16A inh: inactive; NTR1 ag confirm: 32

Results for C=CCn1c(O)c(C=NC2CCN(Cc3ccccc3)CC2)c(=O)[nH]c1=O ?
NTR1 agonist: 1; CHO-K1 Ca ag: 0; ANO1 activ: inactive; CHO-K1 Ca PAM: 1; TMEM16A inh: inactive; CHO-K1 Ca antag: -5

How did C=C1C(=O)OC2CC3(C)OC3C3OC3C3=CC(OC3=O)C12 (stereo not drawn) do in these assays?
CHO-K1 Ca ag: 0; CHO-K1 Ca PAM: -15; CHO-K1 Ca antag: 15

How did O=C1NC(=O)C(CCc2ccncc2)(CCc2ccncc2)C(=O)N1CCc1ccccc1 do in these assays?
NTR1 agonist: 1; CHO-K1 Ca ag: 17*; ANO1 activ: inactive; CHO-K1 Ca PAM: 7; TMEM16A inh: inactive; CHO-K1 Ca antag: 10

Results for COC(=O)C1=C(c2ccc3ccccc3c2)C[C@@H]2CC[C@H]1N2C ?
NTR1 agonist: 0; CHO-K1 Ca ag: 0; ANO1 activ: inactive; CHO-K1 Ca PAM: 8; CHO-K1 Ca antag: 3

Results for CCOC(=O)[C@]12Cc3cc(OC)ccc3[C@H]1N(C1CCCCC1)C(=O)c1ccccc12 ?
CHO-K1 Ca ag: 3; CHO-K1 Ca PAM: 2; CHO-K1 Ca antag: 16
